From PubChem BioAssay
Shiga toxin inh – blocks Shiga toxin action in Vero cells; inhibition, % at 38.7 µM; hit rate 9.2% among 290,000; AID 2315; Vero cells, Shiga toxin protein synthesis inhibition reporter; in the data active = inhibition mostly above about 28%, no sharp cut-off; inactive = mostly below about 43%; also: 0% is about no effect
Pf growth 48h – P. falciparum growth inhibition at 48 hours (one generation). hit rate 5.9% among 310,000. P. falciparum luciferase growth in erythrocytes, 48 h. Potency, µM (top dose mostly 28.7 µM), for the others: top-dose activity change, negative = inhibition, most hits filed as inhibitors; also: potency is read from the fitted curve at half-maximal effect; % is scaled to controls: 0 for no effect and ±100 for the full control effect
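Read-out is firefly luciferase luminescence from an integrated reporter in P. falciparum, so falling signal marks reduced parasite growth. Infected erythrocytes were at 2% hematocrit and 0.1% parasitemia (final) in Albumax-supplemented RPMI 1640.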
HCV inhibitor – blocks hepatitis C virus; Huh7.5.1 HCVcc-Cre infection, luciferase reporter, 44 h; Potency, µM (highest dose often 41.8 µM), for the others: at the top dose activity change, negative = inhibition, hits mostly inhibitors; hit rate 3.4% among 340,000; also: potency is read from the fitted curve at half-maximal effect; % is scaled to controls: 0 for no effect and ±100 for the full control effect
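Cells (1,000/well) were plated 4 h before compound, then infected with HCVcc-Cre virus (~0.5 moi). After 44 h further culture, infection was read as luciferase luminescence following a 15 min substrate incubation at room temperature.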
Cycloheximide cs – affects cycloheximide protein synthesis inhibition readout, counter-screen; max response, %; cell reporter, cycloheximide protein synthesis inhibition counterscreen; AID 2314; hit rate 12% among 300,000; in the data active = max response mostly above about 13%, no sharp cut-off; inactive = mostly below about 14%; also: read at 38.3 µM for the half of the compounds with a filed dose; 0% is about no effect
Pf growth 96h – P. falciparum growth inhibition at 96 hours; P. falciparum luciferase reporter growth, 96 h; Potency, µM (titrated, usually from 28.7 µM), inactives show top-dose activity change, negative = inhibition, most hits filed as inhibitors; hit rate 6.9% among 320,000; AID 504834; also: potency is read from the fitted curve at half-maximal effect; % is scaled to controls: 0 for no effect and ±100 for the full control effect
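P. falciparum expressing integrated firefly luciferase grown in erythrocytes (2% hematocrit, 0.05% parasitemia final) with compounds for 96 hours at 37 C, 5% CO2. Growth inhibition read as loss of luminescence after adding luciferase detection reagent.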
AMA1 RON2 block – disrupts binding of P. falciparum AMA1 to RON2 | AlphaScreen AMA1-biotinylated RON2 peptide binding | Potency, µM (highest dose often 58.2 µM), inactives show top-dose activity change, negative = inhibition, actives largely listed as inhibitors | hit rate 0.2% among 360,000;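 also: potency is read from the fitted curve at half-maximal effect; 0% = vehicle wells and -100% = peptide control; nearly all actives have a fitted effect of over 45% in size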
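AMA1 (3D7) with his tag at 25 nM final met compounds first, then biotinylated RON2 peptide at 25 nM; detection used donor plus acceptor beads, 10 µg/mL apiece, read by AlphaScreen after 30 min at room temperature.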
The depositor's hits bear a star; i = inactive; ? = inconclusive; . = no result given; + = active, no number; [ ] = dose if it differs, or a comment. Shown are actives, neighbours in structure and some others; about 21% of the full set was active somewhere. Unless noted, calls follow the shape of the dose curve; as a rule, active = well fitted curve in the direction sought with a large enough effect; inconclusive = small, poorly fitted or top-dose-only effect, or another doubt; inactive = no such curve, though single readings can be large; an effect the other way counts as inactive or inconclusive.

SMILES | Shiga toxin inh | Pf growth 48h | HCV inhibitor | Cycloheximide cs | Pf growth 96h | AMA1 RON2 block
CC(/C=N/NC(=O)c1ccncc1)=C\c1ccc(C(C)C)cc1 | 128* | 4.7µM* | -7% | 52* | 5.2µM* | 6%
Cc1ccc(C(=O)C2=C(O)C(=O)N(Cc3ccco3)C2c2ccc(N(C)C)cc2)o1 (stereo not drawn) | -6 | ? | 5% | 19 | 12µM* | 0%
OCC[C@@H]1C[C@H](O)[C@@H](O)[C@]2(Cc3ccccc3CO2)O1 | -8 | 13% | 17% | 1 | 49% | -8%
COc1cccc(CNC(=O)c2cc(S(=O)(=O)N3CCOCC3)cn2C)c1 | 1 | 9% | 6% | 5 | ? | 0%
Cc1cc(NC(=O)CCC(=O)N(c2ccc(F)cc2)C(C(=O)NC2CCCC2)c2ccccc2)no1 (stereo not drawn) | -7 | ? | 4% | -8 | ? | 16%
Cc1c(NC(=O)COc2ccc(C(C)C)cc2)c(=O)n(-c2ccccc2)n1C | -21 | 13% | 16% | 1 | 13µM* | -4%
Cc1cc(OCC(=O)Nc2ccccc2N2CCCCC2)ccc1C(C)C | . | ? | ? | . | 10µM* | 9%
CCN(CC)P(=O)(Nc1ccccc1Br)c1ccc(N(C)C)cc1NC(=O)c1ccco1 (stereo not drawn) | 19 | ? | ? | 12 | 9.3µM* | 62%
COc1ccc(OC)c(-c2nn(-c3ccccc3)cc2C(=O)NC2(C)CCS(=O)(=O)C2)c1 (stereo not drawn) | . | . | . | . | . | -5%
O=C(c1cc(-c2ccccc2)n[nH]1)N1CCc2c([nH]c3ccccc23)C1c1ccccn1 (stereo not drawn) | 25 | ? | ? | -3 | 8.3µM* | -30%
Cn1ncc2c(N3CCN(c4ccc(Cl)c(Cl)c4)CC3)ncnc21 | -3 | 9.3µM* | ? | -4 | ? | -15%
CC12CCC3C(CC=C4CC(O)CCC43C)C1C/C(=C\N1CCCC1)C2=O (stereo not drawn) | -5 | 0% | . | 1 | 13% | .
CC(C)NCC(O)c1ccc(N)c(C#N)c1 (stereo not drawn) | . | -2% | . | . | 12µM* | .
COC(=O)C1=C(c2ccc(F)cc2F)C[C@@H]2CC[C@H]1N2C(=O)NCCO | . | 22% | 16% | . | 37% | 2%
COc1ccc(N2CCN(C(=O)c3cccc(N4C(=O)C5CC=CC(C)C5C4=O)c3)CC2)cc1 (stereo not drawn) | -18 | 21% | . | -1 | 43% | -2%
CN(C)C(=O)Oc1noc2cc(Cl)ccc12 | 17 | ? | 10% | 10 | 3.3µM* | -10%
CCc1ccc2[nH]c(=O)c(CN(Cc3ccc(F)cc3)C(c3nnnn3CCN3CCOCC3)C(C)C)cc2c1 (stereo not drawn) | 28* | 19% | 23% | 43* | 75% | -1%
Nc1nn(-c2ccccc2)c(N)c1N=Nc1ccc2c(c1)OCO2 | + | 159% | ? | 44* | 236% | 3%
O=[N+]([O-])c1ccc(Nc2cccc3c2[nH]c2c(-c4ccccc4)nccc23)c([N+](=O)[O-])c1 | . | . | ? | . | . | -25%
COc1ccccc1-n1cnnc1SCC(=O)c1cc(C)n(Cc2cccs2)c1C | 38* | -28% | ? | 39* | . | -5%
COc1ccc(C(=O)C(C)OC(=O)COc2ccccc2)cc1 (stereo not drawn) | . | . | 8% | . | . | -2%
CC1CCCCN1CCCNC(=O)CN1C(=O)c2cccnc2Oc2ccccc21 (stereo not drawn) | -2 | -6% | -10% | -2 | ? | 3%
Nc1nc(-c2ccccc2)c(N=Nc2cccnc2)s1 | 22 | -7% | -27% | -1 | -3% | -19%
COC(=O)c1cc2cc(Cl)ccc2nc1SC | -5 | 4% | ? | -4 | 2% | -8%
O=C(Oc1cccc2cccnc12)c1ccccc1 | 25 | ? | . | 28 | -7% | .
SMILES | Shiga toxin inh | Pf growth 48h | HCV inhibitor | Cycloheximide cs | Pf growth 96h | AMA1 RON2 block
CN(C)c1ccc([C@@H]2[C@@H]([N+](=O)[O-])[C@H]3C=Cc4ccccc4N3[C@H]2C(=O)c2ccc(Cl)cc2)cc1 | 22* | ? | ? | 21* | ? | ?
CC(C)(C)c1ccc(OCC(O)CN2CCOCC2)cc1 (stereo not drawn) | . | . | ? | . | . | 9%
Fc1ccccc1/C=N/Nc1ncnc2ccccc12 | 52 | i | 10% | 41* | 138% | 37%
CC(C)(C)c1ccc(-c2csc(NNC3=NCCCCC3)n2)cc1 | 30 | 10µM* | 25µM* | 20* | . | -27%
CN(C(=O)c1ccc(NC(=O)Cc2ccc(NC(=O)C3CCN(C(=O)C4CCCCC4)CC3)cc2)cc1)C1CCCC1 | . | . | 0%[8.37 µM] | . | . | -16%
C[C@@H]1CC[C@]2(C(=O)O)CC[C@]3(C)C(=CCC4[C@]56CC[C@@](O)(OC5)C(C)(C)C6CC[C@]43C)C2[C@H]1C (stereo partly drawn) | . | ? | 2µM* | . | -1% | -15%
CCCCCCc1ccc(N2C[C@H](C)[C@@H](CC(=O)NCc3ccccc3)C2=O)cc1 | -1 | ? | 6% | 8.5* | ? | 10%
O=C(O)CCCNC(=O)Nc1ccccc1 | -14 | 11% | 0% | -5 | -4% | 5%
Cc1ccc(-c2nc3c(c(=O)c4ccccc4n3C)c(=O)n2-c2ccccc2)cc1 | -13 | -4% | 11% | 5 | ? | -11%
CC(C)CC1(C(=O)NCCN2CCOCC2)C=CCN1C(=O)c1ccccc1 (stereo not drawn) | -9 | -9% | 32% | -1 | -26% | 8%
CC(C)Nc1ncnc2c1ncn2[C@H]1CN(Cc2ccco2)C[C@@H](CO)O1 | . | . | . | . | . | -2%
COCCNC(=O)c1c(N)n(-c2ccccc2)c2nc3ccccc3nc12 | -16 | ? | ? | -3 | ? | 9%
CCCN1CCC(NC(=O)C2CC=CCC2C(=O)O)CC1 (stereo not drawn) | -30 | 9% | 9% | 8 | 27% | -2%
CC1CN(S(=O)(=O)c2cccc(C(=O)Nc3ccccc3N3CCCCC3)c2)CC(C)O1 (stereo not drawn) | . | 12µM* | ? | . | ? | -15%
c1ccc(-n2ncc3c(NCc4ccccn4)ncnc32)cc1 | 74* | 54% | -3% | 30* | . | 9%
Oc1ccc(/C=N/Nc2ncnc3c2ncn3Cc2ccccc2)cc1O | 35 | ? | -1% | 4 | ? | 8%[2.32 µM]
C=CCOc1ccc(C2C(C(=O)c3ccco3)=C(O)C(=O)N2Cc2cccnc2)cc1 (stereo not drawn) | + | -11% | -9% | 18 | . | 32%
COc1ccc(OC2CCN(S(=O)(=O)c3ccc(F)cc3)CC2)cc1 | 8 | -20% | 17% | 3 | -19% | 0%
C=CCOC(=O)C1=C(C)NC(SCC(=O)Nc2nccs2)=C(C#N)C1c1ccc(Cl)cc1 (stereo not drawn) | 33 | 2.1µM* | ? | 1 | 2.1µM* | 14%
COC1CCCN(Cc2nc(Cc3ccccc3F)no2)C1 (stereo not drawn) | 4 | 6% | 8% | 11 | -8% | -19%
Cc1ccc(C(=O)CN2CCC(NC(=O)C3CCCCC3)CC2)cc1 | -14 | ? | -2% | -2 | 5% | 17%
Cc1ccccc1-n1c(C)nnc1SCc1nc2ccccc2s1 | 91* | . | 19% | 33* | ? | 0%
Oc1ccc(CNc2cccc(F)c2F)c2cccnc12 | . | 10µM* | . | . | ? | .
O=c1c2ccccc2nc(/C=C\c2ccccc2[N+](=O)[O-])n1-c1ccccc1O | 8 | 6.6µM* | -14% | 9 | ? | -1%
